Results: the supplement of paper PMC10849652
Of roughly 7,900 targets only a part is listed; those with a hit were picked by preference. About 0.6% of all pairs of compound and target were hits.

Columns and labels:
Assay in all cases: log2 fold change, soluble protein after heating vs DMSO (PISA); higher = thermal stabilisation; K562 cells, 10 uM, 30 min; active = over 0.2 and 3.5 SD of the protein, either way, in both replicates (recomputed)
[1] = compound: Cc1sc2c(c1C)C(c1ccc(Cl)cc1)=N[C@@H](CC(=O)OC(C)(C)C)c1nnc(C)n1-2
Method in brief: (§1)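 For each measurement, 10 μM compound was applied for 30 min to K562 cells at 2×10^6 cells/mL. Aliquots were heated for 3 min across 48°C-58°C, pooled, and extracted in PBS with 0.5% NP-40 at 4°C; the supernatant after 21,000xg for 90 min was soluble protein. This was quantified by TMTpro 16plex LC-MS/MS with channel sums equalised, and thermal stability was reported relative to control samples from duplicates, on a log2 fold-change scale.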

[2] = compound: C1=CC=C(C=C1)[C@H](COC2=CC3=C(C=C2)NC(=O)N3)NC(=O)C4=CC=CN(C4=O)CC5=CC(=C(C=C5)F)F
Method in brief: as §1

[3] = compound: CC1=C(SC2=C1C(=N[C@H](C3=NN=C(N32)C)CC(=O)N)C4=CC=C(C=C4)Cl)C
Method in brief: as §1

[4] = compound: CC1=C2C(=CC=C1)N=C(N(C2=O)C3=CC=CC=C3C)CN4C=NC5=C(N=CN=C54)N
Method in brief: as §1

[5] = compound: c1ccc([C@@H]2C[C@H]2NC2CCNCC2)cc1
Method in brief: as §1

Measured: log2 fold change

AP2S1 (UniProt M0QZ21)
inactive: [1] -0.014

AP4S1 (UniProt Q9Y587)
UniProt Q9Y587, sequence (Q9Y587 whole entry, looked up): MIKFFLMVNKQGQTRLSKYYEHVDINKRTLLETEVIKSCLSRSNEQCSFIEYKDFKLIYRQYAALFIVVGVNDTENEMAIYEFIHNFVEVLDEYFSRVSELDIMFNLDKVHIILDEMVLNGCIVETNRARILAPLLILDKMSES
inactive: [2] -0.077 | [3] 0.133 | [4] 0.069 | [5] 0

ALDH2 isoform 2 (UniProt P05091)
inactive: [2] -0.092 | [4] 0.379 | [1] 0.074

ATP6AP1 (UniProt Q15904)
UniProt Q15904, sequence (Q15904 whole entry, looked up): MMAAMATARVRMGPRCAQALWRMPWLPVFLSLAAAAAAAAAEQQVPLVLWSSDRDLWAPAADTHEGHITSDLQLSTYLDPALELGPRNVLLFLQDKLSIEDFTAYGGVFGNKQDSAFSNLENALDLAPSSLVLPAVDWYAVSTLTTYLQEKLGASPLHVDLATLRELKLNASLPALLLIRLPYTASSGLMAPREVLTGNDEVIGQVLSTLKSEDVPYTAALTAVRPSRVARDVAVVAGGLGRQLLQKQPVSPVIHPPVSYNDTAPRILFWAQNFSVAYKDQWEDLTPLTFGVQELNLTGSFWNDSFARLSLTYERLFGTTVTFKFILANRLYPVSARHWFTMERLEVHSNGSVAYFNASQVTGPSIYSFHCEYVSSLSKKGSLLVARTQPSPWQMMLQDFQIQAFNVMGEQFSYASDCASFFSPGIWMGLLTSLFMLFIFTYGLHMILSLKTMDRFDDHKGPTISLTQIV
inactive: [2] 0.014 | [3] -0.069 | [4] -0.009 | [1] -0.055 | [5] -0.022

AMD1 (UniProt P17707)
inactive: [2] -0.021 | [4] 0.168 | [1] -0.164

AGAP3 isoform 4 (UniProt Q96P47)
inactive: [2] -0.08 | [3] -0.023 | [1] -0.006 | [5] 0.05

ACTBL2 (UniProt Q562R1)
inactive: [2] -0.444 | [4] -0.201

AUNIP isoform 2 (UniProt Q9H7T9)
inactive: [3] 0.031 | [4] 0.086 | [1] -0.001 | [5] -0.014

ASB6 (UniProt Q9NWX5)
inactive: [2] -0.065 | [4] 0.178

ATP1A4 (UniProt Q13733)
UniProt Q13733, sequence (Q13733 whole entry, looked up): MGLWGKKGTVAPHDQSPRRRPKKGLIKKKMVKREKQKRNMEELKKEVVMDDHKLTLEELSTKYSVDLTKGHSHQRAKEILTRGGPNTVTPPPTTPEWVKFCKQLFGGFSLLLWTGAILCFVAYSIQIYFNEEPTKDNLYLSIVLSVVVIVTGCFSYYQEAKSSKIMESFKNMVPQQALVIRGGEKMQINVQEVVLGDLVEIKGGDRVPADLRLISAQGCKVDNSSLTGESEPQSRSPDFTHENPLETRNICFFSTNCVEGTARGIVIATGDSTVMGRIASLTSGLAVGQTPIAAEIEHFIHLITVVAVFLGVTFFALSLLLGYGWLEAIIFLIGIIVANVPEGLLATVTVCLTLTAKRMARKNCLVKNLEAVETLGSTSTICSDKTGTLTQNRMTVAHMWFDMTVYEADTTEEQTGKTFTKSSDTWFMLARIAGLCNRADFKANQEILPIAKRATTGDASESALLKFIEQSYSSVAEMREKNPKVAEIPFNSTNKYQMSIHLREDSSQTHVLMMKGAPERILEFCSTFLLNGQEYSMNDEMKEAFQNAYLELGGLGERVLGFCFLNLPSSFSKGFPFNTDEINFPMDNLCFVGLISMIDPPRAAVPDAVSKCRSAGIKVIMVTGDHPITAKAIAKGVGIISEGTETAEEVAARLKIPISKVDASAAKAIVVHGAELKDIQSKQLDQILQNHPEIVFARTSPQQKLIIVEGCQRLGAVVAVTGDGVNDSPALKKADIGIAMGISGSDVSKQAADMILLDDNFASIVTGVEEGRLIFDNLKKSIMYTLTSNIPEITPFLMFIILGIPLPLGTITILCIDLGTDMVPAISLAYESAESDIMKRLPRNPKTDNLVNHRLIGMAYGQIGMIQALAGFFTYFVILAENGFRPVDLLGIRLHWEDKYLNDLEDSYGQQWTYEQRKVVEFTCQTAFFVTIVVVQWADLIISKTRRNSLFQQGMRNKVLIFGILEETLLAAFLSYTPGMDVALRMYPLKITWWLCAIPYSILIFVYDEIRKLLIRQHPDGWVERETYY
inactive: [2] -0.084 | [3] -0.142 | [4] 0.035 | [1] 0.036 | [5] 0.056

ACVR1 (UniProt Q04771)
inactive: [3] 0.061 | [4] 0.041 | [1] -0.218 | [5] 0.072

AKNA (UniProt Q7Z591)
inactive: [3] 0.071 | [5] 0.206

BCAP29 isoform 2 (UniProt Q9UHQ4)
UniProt Q9UHQ4, sequence (Q9UHQ4 whole entry, looked up): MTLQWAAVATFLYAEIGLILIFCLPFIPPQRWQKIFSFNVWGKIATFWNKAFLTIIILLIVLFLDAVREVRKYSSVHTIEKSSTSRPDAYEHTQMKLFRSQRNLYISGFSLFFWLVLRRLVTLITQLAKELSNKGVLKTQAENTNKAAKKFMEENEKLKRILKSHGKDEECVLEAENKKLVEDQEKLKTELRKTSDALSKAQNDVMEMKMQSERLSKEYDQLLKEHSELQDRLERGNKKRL
inactive: [2] -0.017 | [3] 0.029 | [4] 0.035 | [1] -0.008 | [5] 0.032

ACTR3B (UniProt Q9P1U1)
inactive: [4] -0.002 | [1] 0.173

AFDN isoform 1 (UniProt P55196)
UniProt P55196, sequence (P55196 whole entry, looked up): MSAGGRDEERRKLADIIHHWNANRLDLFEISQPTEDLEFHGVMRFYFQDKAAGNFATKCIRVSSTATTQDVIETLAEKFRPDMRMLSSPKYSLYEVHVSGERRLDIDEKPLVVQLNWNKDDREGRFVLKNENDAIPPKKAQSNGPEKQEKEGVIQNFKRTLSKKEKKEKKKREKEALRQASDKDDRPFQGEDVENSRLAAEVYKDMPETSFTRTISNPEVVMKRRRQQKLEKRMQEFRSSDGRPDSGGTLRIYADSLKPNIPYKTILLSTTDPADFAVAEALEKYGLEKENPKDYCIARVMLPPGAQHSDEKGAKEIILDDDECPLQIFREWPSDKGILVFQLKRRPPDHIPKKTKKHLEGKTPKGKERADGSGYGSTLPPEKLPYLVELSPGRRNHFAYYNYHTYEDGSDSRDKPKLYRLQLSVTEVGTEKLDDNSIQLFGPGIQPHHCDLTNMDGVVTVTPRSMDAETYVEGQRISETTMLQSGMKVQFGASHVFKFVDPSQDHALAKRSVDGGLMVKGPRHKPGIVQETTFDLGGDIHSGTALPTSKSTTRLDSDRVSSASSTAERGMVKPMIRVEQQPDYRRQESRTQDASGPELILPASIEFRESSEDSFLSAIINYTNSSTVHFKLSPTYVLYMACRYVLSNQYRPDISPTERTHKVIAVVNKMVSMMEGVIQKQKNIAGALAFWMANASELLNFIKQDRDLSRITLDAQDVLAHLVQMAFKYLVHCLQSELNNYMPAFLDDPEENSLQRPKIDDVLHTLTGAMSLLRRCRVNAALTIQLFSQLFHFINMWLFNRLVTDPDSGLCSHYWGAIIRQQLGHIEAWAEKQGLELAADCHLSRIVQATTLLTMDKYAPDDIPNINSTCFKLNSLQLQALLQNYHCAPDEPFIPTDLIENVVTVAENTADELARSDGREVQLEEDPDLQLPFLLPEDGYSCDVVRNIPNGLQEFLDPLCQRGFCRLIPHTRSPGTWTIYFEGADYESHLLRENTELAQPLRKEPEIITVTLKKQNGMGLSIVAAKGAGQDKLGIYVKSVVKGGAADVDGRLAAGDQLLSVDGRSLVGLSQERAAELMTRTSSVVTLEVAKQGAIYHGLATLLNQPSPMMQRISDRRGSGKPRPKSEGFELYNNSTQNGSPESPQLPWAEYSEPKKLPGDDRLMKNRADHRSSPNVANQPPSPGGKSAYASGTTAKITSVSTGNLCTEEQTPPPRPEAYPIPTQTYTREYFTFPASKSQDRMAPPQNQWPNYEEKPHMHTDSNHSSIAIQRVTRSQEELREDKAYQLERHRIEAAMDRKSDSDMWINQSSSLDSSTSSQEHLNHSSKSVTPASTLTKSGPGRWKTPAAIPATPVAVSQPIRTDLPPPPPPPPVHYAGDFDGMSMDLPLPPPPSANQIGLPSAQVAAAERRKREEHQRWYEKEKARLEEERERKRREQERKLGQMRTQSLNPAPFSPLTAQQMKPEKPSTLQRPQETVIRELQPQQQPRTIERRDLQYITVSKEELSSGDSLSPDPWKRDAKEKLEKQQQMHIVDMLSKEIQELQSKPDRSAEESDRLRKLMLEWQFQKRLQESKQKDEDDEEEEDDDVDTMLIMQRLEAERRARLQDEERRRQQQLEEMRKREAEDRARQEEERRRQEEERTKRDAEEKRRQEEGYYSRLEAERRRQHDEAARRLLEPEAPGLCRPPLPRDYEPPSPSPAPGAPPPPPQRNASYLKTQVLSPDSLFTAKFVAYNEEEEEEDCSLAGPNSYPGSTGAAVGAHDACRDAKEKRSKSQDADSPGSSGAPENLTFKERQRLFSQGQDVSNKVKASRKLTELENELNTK
inactive: [2] 0.038 | [3] -0.119 | [4] 0.029 | [5] 0.177

ATP6V1F isoform 2 (UniProt Q16864)
UniProt Q16864, sequence (Q16864 whole entry, looked up): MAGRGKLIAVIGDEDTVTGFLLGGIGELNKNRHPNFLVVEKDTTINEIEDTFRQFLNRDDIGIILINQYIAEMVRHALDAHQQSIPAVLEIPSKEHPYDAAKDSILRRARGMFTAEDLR
inactive: [2] 0.015 | [3] -0.144 | [4] -0.138 | [1] -0.126 | [5] 0.02

BAIAP2 isoform 4 (UniProt Q9UQB8)
inactive: [3] 0.029 | [1] -0.206 | [5] 0.151

ADD3 isoform 2 (UniProt Q9UEY8)
UniProt Q9UEY8, sequence (Q9UEY8 whole entry, looked up): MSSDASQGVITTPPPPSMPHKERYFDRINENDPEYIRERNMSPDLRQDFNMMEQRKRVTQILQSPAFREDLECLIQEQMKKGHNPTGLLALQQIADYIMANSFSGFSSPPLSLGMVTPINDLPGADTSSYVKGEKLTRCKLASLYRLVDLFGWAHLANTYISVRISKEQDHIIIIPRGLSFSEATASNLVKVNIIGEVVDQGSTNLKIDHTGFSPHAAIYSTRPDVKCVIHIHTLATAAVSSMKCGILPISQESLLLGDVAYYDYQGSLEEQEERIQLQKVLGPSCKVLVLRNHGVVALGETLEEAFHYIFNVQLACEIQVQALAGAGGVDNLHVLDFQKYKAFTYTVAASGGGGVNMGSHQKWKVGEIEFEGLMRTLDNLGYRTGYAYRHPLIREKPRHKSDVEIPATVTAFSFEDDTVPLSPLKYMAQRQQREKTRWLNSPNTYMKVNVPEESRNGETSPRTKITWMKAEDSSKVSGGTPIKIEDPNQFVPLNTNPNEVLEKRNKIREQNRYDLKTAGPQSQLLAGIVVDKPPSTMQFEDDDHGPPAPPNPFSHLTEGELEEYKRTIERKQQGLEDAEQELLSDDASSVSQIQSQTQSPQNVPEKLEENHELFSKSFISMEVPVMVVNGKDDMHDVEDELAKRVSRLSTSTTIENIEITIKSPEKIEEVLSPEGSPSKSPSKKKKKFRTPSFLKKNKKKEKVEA
inactive: [3] -0.075 | [4] -0.038 | [1] 0.007 | [5] 0

AZI2 (UniProt Q9H6S1)
UniProt Q9H6S1, sequence (Q9H6S1 whole entry, looked up): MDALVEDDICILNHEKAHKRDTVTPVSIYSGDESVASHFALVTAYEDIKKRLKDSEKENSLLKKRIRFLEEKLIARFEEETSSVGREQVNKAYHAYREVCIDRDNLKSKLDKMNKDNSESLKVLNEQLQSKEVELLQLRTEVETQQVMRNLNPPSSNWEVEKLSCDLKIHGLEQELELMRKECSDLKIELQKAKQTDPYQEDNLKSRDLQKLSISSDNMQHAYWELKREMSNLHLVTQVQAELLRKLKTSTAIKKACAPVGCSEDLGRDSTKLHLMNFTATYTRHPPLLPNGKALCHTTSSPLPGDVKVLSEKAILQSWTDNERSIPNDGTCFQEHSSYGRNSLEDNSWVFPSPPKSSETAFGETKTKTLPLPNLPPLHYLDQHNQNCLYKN
inactive: [2] 0.034 | [4] -0.047 | [1] 0.136

BAP18 isoform 3 (UniProt Q8IXM2)
inactive: [1] 0.041

ACSL6 isoform 1 (UniProt Q9UKU0)
inactive: [2] 0.012 | [4] 0.29 | [1] -0.009

ADAMTS5 (UniProt Q9UNA0)
inactive: [2] 0.149 | [3] 0.106 | [4] 0.152 | [1] -0.076 | [5] -0.028

ABCA4 (UniProt P78363)
inactive: [2] 0.174 | [3] 0.297 | [1] 0.03 | [5] -0.128

ARHGAP4 isoform 2 (UniProt P98171)
inactive: [2] 0.211 | [3] -0.101 | [4] -0.069 | [1] -0.122 | [5] 0.008
